From PubChem BioAssay (EPA / NIEHS)
The source made the active and inactive calls. The calls were made as follows: active = hit-call score of the fitted dose curve at least 0.9, where 1 is the maximum; inactive = score below 0.9.

How the values were obtained:
[1] = read-out: urokinase plasminogen activator (uPA), PLAU (gene 5328); assay: BSK_KF3CT_uPA: BioMAP Diversity Plus: KF3CT Assay for urokinase plasminogen activator (uPA) Biomarker Activity (AID 2283075); settings: primary human keratinocytes with fibroblasts; actives raise or lower the signal
Summary of the method: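 ELISA readout of uPA, analyzed for signal gain or loss relative to DMSO, from a human primary keratinocyte–foreskin fibroblast co-culture measured 24 h after chemical treatment.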

CD40, CD40 (gene 958) [2] = assay: BSK_LPS_CD40: BioMAP Diversity Plus: LPS Assay for CD40 Biomarker Activity (AID 2283076); settings: primary human HUVEC with PBMC; actives raise or lower the signal
Summary of the method: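 Primary human umbilical vein endothelial cells co-cultured with peripheral blood mononuclear cells, LPS-stimulated, were dosed with chemical and read 24 h later. CD40 levels were measured by ELISA and fitted bidirectionally against DMSO as negative control and baseline.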

[3] = read-out: E-selectin (Homo sapiens) (UniProt P16581); assay: BSK_LPS_Eselectin: BioMAP Diversity Plus: LPS Assay for Eselectin Biomarker Activity (AID 2283077); settings: primary human HUVEC with PBMC; actives raise or lower the signal
Summary of the method: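 Human umbilical vein endothelial cells co-cultured with peripheral blood mononuclear cells under LPS stimulation; E-selectin measured by ELISA 24 h after chemical dosing. Activity fitted bidirectionally against DMSO as negative control and baseline.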

[4] = BSK_LPS_SRB: Viability Assessment in the BioMAP Diversity Plus: LPS Assay (AID 2283079); settings: primary human HUVEC with PBMC;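 also: total protein by sulforhodamine B absorbance as a cytotoxicity measure; measured one day after compound addition; fitted in both directions against DMSO so loss or gain of signal counts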
Summary of the method: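 Human umbilical vein endothelial cells co-cultured with PBMC (LPS system) were dosed for 24 h. Total protein was stained with 0.1% sulforhodamine B after 10% TCA fixation, read at 560 nm, and fitted bidirectionally against DMSO baseline.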

[5] = read-out: Interleukin-1 alpha (IL1a), IL1A (gene 3552); assay: BSK_LPS_IL1a: BioMAP Diversity Plus: LPS Assay for Interleukin-1 alpha (IL1a) Biomarker Activity (AID 2283080); settings: primary human HUVEC with PBMC; actives raise or lower the signal
Summary of the method: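 Human umbilical vein endothelial cells co-cultured with peripheral blood mononuclear cells were LPS-stimulated and exposed to test chemicals for 24 h. IL-1 alpha was quantified by ELISA, with bidirectional curve fitting against DMSO as the negative control and baseline.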

[6] = read-out: Monocyte Chemoattractant Protein-1 (MCP1), CCL2 (gene 6347); assay: BSK_LPS_MCP1: BioMAP Diversity Plus: LPS Assay for Monocyte Chemoattractant Protein-1 (MCP1) Biomarker Activity (AID 2283081); settings: primary human HUVEC with PBMC; actives raise or lower the signal
Summary of the method: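 HUVEC plus PBMC co-culture (human primary cells, LPS system) exposed to test chemical for 24 h; MCP-1 measured by ELISA. Bidirectional curve fitting against DMSO baseline; parallel SRB total-protein staining flags overt cytotoxicity.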

[7] = BSK_LPS_PGE2: BioMAP Diversity Plus: LPS Assay for Prostaglandin E2 (PGE2) Biomarker Activity (AID 2283082); settings: primary human HUVEC with PBMC; actives raise or lower the signal
Summary of the method: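 LPS-activated HUVEC/PBMC co-culture; cmpd dosed, 24 h; PGE2 by ELISA; bidirectional fit vs DMSO; SRB (0.1%, TCA-fixed, 560 nm) in parallel plates for overt cytotox.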

[8] = read-out: Macrophage colony-stimulating factor (MCSF), CSF1 (gene 1435); assay: BSK_LPS_MCSF: BioMAP Diversity Plus: LPS Assay for Macrophage colony-stimulating factor (MCSF) Biomarker Activity (AID 2283083); settings: primary human HUVEC with PBMC; actives raise or lower the signal
Summary of the method: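 Human umbilical vein endothelial cells co-cultured with peripheral blood mononuclear cells were exposed to compound for 24 h. M-CSF levels were measured by ELISA, and bidirectional curve fitting used DMSO as the negative control and baseline.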

[9] = read-out: Tissue Factor, F3 (gene 2152); assay: BSK_LPS_TissueFactor: BioMAP Diversity Plus: LPS Assay for Tissue Factor Biomarker Activity (AID 2283084); settings: primary human HUVEC with PBMC; actives raise or lower the signal
Summary of the method: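 Human umbilical vein endothelial cells co-cultured with peripheral blood mononuclear cells were dosed and stimulated with LPS. Cell-surface CD142 was quantified by ELISA at 24 h. Activity was fitted bidirectionally against DMSO baseline.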

[10] = read-out: Tumor necrosis factor (Homo sapiens) (UniProt P01375); assay: BSK_LPS_TNFa: BioMAP Diversity Plus: LPS Assay for Tumour Necrosis Factor alpha (TNFa) Biomarker Activity (AID 2283085); settings: primary human HUVEC with PBMC; actives raise or lower the signal
Summary of the method: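 Read-out is ELISA of TNFa in primary human endothelial cell–PBMC co-cultures at 24 h after compound. Activity in either direction was fitted against DMSO.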

[11] = read-out: Vascular cell adhesion molecule 1 (VCAM1), VCAM1 (gene 7412); assay: BSK_LPS_VCAM1: BioMAP Diversity Plus: LPS Assay for Vascular cell adhesion molecule 1 (VCAM1) Biomarker Activity (AID 2283086); settings: primary human HUVEC with PBMC; actives raise or lower the signal
Summary of the method: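 HUVEC + PBMC co-culture, LPS system; compound 24 h; VCAM-1 by ELISA; bidirectional fit vs DMSO control; parallel SRB (0.1%, TCA-fixed, 560 nm) for cytotoxicity.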

CD38, CD38 (gene 952) = assay: BSK_SAg_CD38: BioMAP Diversity Plus: SAg Assay for CD38 Biomarker Activity (AID 2283087); settings: primary human HUVEC with PBMC; actives raise or lower the signal
Summary of the method: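 Human HUVEC plus PBMC co-culture stimulated with superantigen; CD38 measured by ELISA 24 h after chemical dosing. Fluorescence read-out, bidirectional fit against DMSO; cytotoxicity tracked in parallel by SRB and Alamar Blue.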

CD40, CD40 (gene 958) [12] = assay: BSK_SAg_CD40: BioMAP Diversity Plus: SAg Assay for CD40 Biomarker Activity (AID 2283088); settings: primary human HUVEC with PBMC; actives raise or lower the signal
Summary of the method: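 Human umbilical vein endothelial cells co-cultured with PBMC; CD40 levels measured by ELISA with fluorescence read-out 24 h after chemical dosing. Gain or loss of signal fitted bidirectionally against DMSO baseline.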

CD69, CD69 (gene 969) = assay: BSK_SAg_CD69: BioMAP Diversity Plus: SAg Assay for CD69 Biomarker Activity (AID 2283089); settings: primary human HUVEC with PBMC; actives raise or lower the signal
Summary of the method: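 Endothelial/PBMC co-culture; chemical added; 24 h incubation; CD69 ELISA with fluorescence detection; bidirectional fit vs DMSO.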

[13] = read-out: Monocyte Chemoattractant Protein-1 (MCP1), CCL2 (gene 6347); assay: BSK_SAg_MCP1: BioMAP Diversity Plus: SAg Assay for Monocyte Chemoattractant Protein-1 (MCP1) Biomarker Activity (AID 2283090); settings: primary human HUVEC with PBMC; actives raise or lower the signal
Summary of the method: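 MCP-1 levels in the endothelial–PBMC SAg co-culture were quantified by ELISA at 24 h post-dosing; both increases and decreases versus DMSO scored. Cytotoxicity monitored by SRB total protein in parallel cultures.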

[14] = read-out: E-selectin (Homo sapiens) (UniProt P16581); assay: BSK_SAg_Eselectin: BioMAP Diversity Plus: SAg Assay for Eselectin Biomarker Activity (AID 2283091); settings: primary human HUVEC with PBMC; actives raise or lower the signal
Summary of the method: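 HUVEC co-cultured with PBMC, compound dosed then read at 24 h; E-selectin measured by ELISA. Activity fitted bidirectionally against DMSO as negative control and baseline.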

[15] = read-out: Monokine induced gamma interferon (MIG), CXCL9 (gene 4283); assay: BSK_SAg_MIG: BioMAP Diversity Plus: SAg Assay for Monokine induced gamma interferon (MIG) Biomarker Activity (AID 2283092); settings: primary human HUVEC with PBMC; actives raise or lower the signal
Summary of the method: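 Measures CXCL9 protein by ELISA in a human vascular primary-cell co-culture (umbilical vein endothelium with PBMC) 24 h after chemical addition. Activity is scored up or down from the DMSO control.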

[16] = BSK_SAg_PBMCCytotoxicity: PBMC Cytotoxicity Assessment in the BioMAP Diversity Plus: SAg Assay (AID 2283093); settings: primary human HUVEC with PBMC;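 also: PBMC viability measured as Alamar Blue reduction fluorescence at 546/580 nm; fitted both ways against DMSO so a hit may be loss or gain of signal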
Summary of the method: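 Compound added to 75,000 PBMC/well for 1 h; SEB and TSST-1 then added at 20 ng/mL final each; 90 h incubation; Alamar Blue 6 h; read 546/580 nm ex/em. Activity fitted bidirectionally relative to DMSO baseline.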

[17] = read-out: Interleukin-8 (IL8), CXCL8 (gene 3576); assay: BSK_SAg_IL8: BioMAP Diversity Plus: SAg Assay for Interleukin-8 (IL8) Biomarker Activity (AID 2283094); settings: primary human HUVEC with PBMC; actives raise or lower the signal
Summary of the method: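 ELISA read-out of IL-8 in a primary human vascular co-culture (umbilical vein endothelium plus PBMC), taken 24 h after compound addition. Values derive from bidirectional fits against DMSO negative controls.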

[18] = read-out: Interleukin-8 (IL8), CXCL8 (gene 3576); assay: BSK_LPS_IL8: BioMAP Diversity Plus: LPS Assay for Interleukin-8 (IL8) Biomarker Activity (AID 2283078); settings: primary human HUVEC with PBMC; actives raise or lower the signal
Summary of the method: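 Human umbilical vein endothelial cells co-cultured with PBMC were stimulated with LPS; IL-8 levels were measured by ELISA 24 h after chemical dosing. Activity was fitted bidirectionally against DMSO as negative control and baseline.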

Measured: outcome

Chain of E-selectin (Homo sapiens) (P16581 whole entry, looked up): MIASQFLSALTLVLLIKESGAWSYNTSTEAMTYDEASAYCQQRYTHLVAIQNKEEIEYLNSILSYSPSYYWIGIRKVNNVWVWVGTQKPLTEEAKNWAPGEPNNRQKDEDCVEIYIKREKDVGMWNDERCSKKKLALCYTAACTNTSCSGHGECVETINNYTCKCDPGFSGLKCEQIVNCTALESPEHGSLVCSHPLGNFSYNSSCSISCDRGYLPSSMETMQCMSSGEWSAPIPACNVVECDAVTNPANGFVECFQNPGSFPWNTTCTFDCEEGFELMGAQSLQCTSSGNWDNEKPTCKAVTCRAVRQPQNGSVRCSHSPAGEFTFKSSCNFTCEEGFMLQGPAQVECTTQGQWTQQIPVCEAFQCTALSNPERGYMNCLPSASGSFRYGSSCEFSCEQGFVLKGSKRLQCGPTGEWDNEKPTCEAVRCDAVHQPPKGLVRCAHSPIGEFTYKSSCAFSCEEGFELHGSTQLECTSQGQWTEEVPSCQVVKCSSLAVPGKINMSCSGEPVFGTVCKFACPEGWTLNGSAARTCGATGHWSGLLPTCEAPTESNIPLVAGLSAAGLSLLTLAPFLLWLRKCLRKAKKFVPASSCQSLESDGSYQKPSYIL
Chain of Tumor necrosis factor (Homo sapiens) (P01375 whole entry, looked up): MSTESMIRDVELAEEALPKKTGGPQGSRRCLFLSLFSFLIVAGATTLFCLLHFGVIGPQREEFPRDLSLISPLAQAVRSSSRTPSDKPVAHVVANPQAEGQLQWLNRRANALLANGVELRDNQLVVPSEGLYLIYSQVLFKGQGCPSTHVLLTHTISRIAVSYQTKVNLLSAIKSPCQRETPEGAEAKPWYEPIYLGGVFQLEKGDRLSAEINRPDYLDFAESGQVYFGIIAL

O=C(O)CC(O)(CC(=O)O)C(=O)O
not listed: [18]
inactive: all other assays above

O=C1CCCCC1
not listed: [18]
inactive: all other assays above

CCC(C)N(C)C(=O)c1cc2ccccc2c(-c2ccccc2Cl)n1 (configuration not stated)
not listed: [9]
inactive: all other assays above
